This note sets out measurements from PubChem BioAssay.

As a reminder, the inhibition is the drop in the measured response relative to a control, in per cent.

The test system of the experiment is Rat fibroblasts (CREF). The experiment can be described thus: inhibition of PEG-3 promoter-driven reporter – cell-based, HeLa, luciferase, CREF/GAPDH counter-screen panel, dose response (AID 624167). Particulars: CREF/GAPDH counter-screens; run 1, dose range 1, at 100 µM (top of the series). In general terms: The purpose of a counterscreen is to sort out artefacts and off-target activity.
In the case of `c1ccc(-c2nc(-c3ccccn3)no2)cc1`, the inhibition worked out at 98%.

Take `COc1ccccc1CNCC(O)Cn1c2ccccc2c2ccccc21` (centres undefined): the inhibition amounted to 99.2%. As for `CN(C)c1c([N+](=O)[O-])cc(N2C(=O)C=CC2=O)cc1[N+](=O)[O-]`, the figure is 101%; as for `O=C(Nc1ncc([N+](=O)[O-])s1)c1ccc2c(c1)OCO2`, 91.5%. As for `C/C(=N\NC(=O)c1cc(C2CC2)nc2ccccc12)c1ccc(O)cc1O`, the figure is 31.4%; as for `Nc1ccc(-c2nc3ccc(C(=O)O)cc3s2)cc1`, 89.1%.

Regarding `O=C(NCCc1ccccc1)c1ccc2c(c1)OCO2`, the inhibition amounted to 93.9%. In the case of `CN(C)c1ccc(/C=C(\C#N)c2ccccn2)cc1`, the inhibition was 98.2%.

For the compound `CCCN1C=CC(=C2C(=O)c3ccccc3C2=O)C=C1`, the inhibition was 100%. `O=C(/C=C\Nc1ccc2c(c1)OCO2)c1ccccn1`: the inhibition is 98.9%. As for `CC1CCN(c2ccc(-c3cccs3)nn2)CC1`, the inhibition was 96.1%. Regarding `CN[C@H]1C[C@H]2c3[nH]c4ccc(-c5ccc(OC)cc5)cc4c3CCN2C(=O)[C@H]1[C@H](C)O`, the inhibition was determined as 96%.

Regarding `CCCC(=O)NC(c1ccc(C(C)C)cc1)c1ccc2cccnc2c1O` (centres undefined), the inhibition stood at 17.4%. Consider `CCCS(=O)(=O)c1cnc(C2COc3ccccc3O2)nc1N` (centres undefined), for which the inhibition was found to be 89.5%. The same measure for `O=C(Nc1nc2cc3c(cc2s1)OCO3)C1=COCCO1`: 93.7%; for `O=C(Nc1nc2cc3c(cc2s1)OCCO3)C1=COCCO1`: 95.3%; for `CN(C)c1ccc(/C=C/c2ccc3c4ccccc4ccc3[n+]2-c2ccccc2)cc1`: 101%. Take `CCOC(=O)c1c(SCCN2CCCCC2)n(-c2ccccc2)c(=S)n(-c2ccccc2)c1=O`: the inhibition came out at 90.4%.

Consider `CN=c1scc(-c2ccccc2F)n1/N=C/c1ccc[nH]1`, for which the inhibition was determined as 100%. Consider `Cc1nc(SCC(=O)Nc2nc3ccccc3s2)c(C#N)c(C)c1C`, for which the inhibition is 97.8%.

As to `O=[N+]([O-])c1ccc(S(=O)(=O)c2ccccc2)nc1`, the inhibition turned out to be 99.3%. Take `COc1ccc(-n2c(O)c(/C=N/Nc3nc(C)cc(C)n3)c3ccccc3c2=O)cc1OC`: the inhibition was found to be 80.4%.

In the case of `O=C(Nc1ccc(Cc2ccncc2)cc1)c1ccc([N+](=O)[O-])o1`, the inhibition is 100%. Turning to `Cc1ccc(-c2nc(-c3ccccn3)no2)cc1Cl`, the inhibition came out at 99.3%. Consider `Cc1ccc2nc(-c3ccc4c(c3)OCCO4)cn2c1`, for which the inhibition was determined as 100%. For the compound `N=c1n(CC(=O)c2ccc([N+](=O)[O-])cc2)c2ccccc2n1Cc1ccc(Cl)cc1`, the inhibition is 99.2%. For `O=C(N/N=C/c1ccc(Cl)c([N+](=O)[O-])c1)c1cc(-c2ccc3c4c(cccc24)CC3)n[nH]1`, the inhibition is -4.6%. For `Cc1cc(N2CCN(C)CC2)ccc1NC(=O)c1c2c(nc3ccccc13)CCN(Cc1ccccc1)C2`, the inhibition was found to be 99.4%.

For `O=C(CNC(=O)C(c1ccccc1)c1ccccc1)N/N=C/c1ccc(O)cc1O`, the inhibition stood at 28.9%. `COc1ccc(-c2cc3nc(C)n(N)c(=O)c3s2)cc1`: the inhibition is 99%. On to `Cc1cc(C2=NNC(=NC3CC3)SC2)c(C)n1-c1ccccc1F`, for which the inhibition was found to be 96.9%.

`Cc1ccccc1CNC(=O)C1CCCN(c2nnc(C)c3c(C)n(-c4ccccc4)nc23)C1` (centres undefined): the inhibition worked out at 98.3%. The same measure for `CC(C)CC1C(=O)N(Cc2cn(Cc3ccco3)nn2)CCS(=O)(=O)N1Cc1ccc(-c2ccc(F)cc2)cc1` (centres undefined): 96.8%; for `Cc1ccccc1OCC(=O)Nc1cccc(C(=O)O)c1`: 95.9%; for `CN=c1sc2c(n1C)C(=O)c1ccccc1C2=O`: 97.8%. Regarding `COCCCNC(=O)c1ccc(Cn2c(=O)c3ccccc3n(Cc3ccccc3C#N)c2=O)cc1`, the inhibition amounted to 40.3%. Take `Cc1oc(-c2ccc3c(c2)OCCO3)cc1C(=O)O`: the inhibition worked out at 84.4%. As for `Oc1c(I)cc(Cl)c2cccnc12`, the figure is 87%; as for `Cc1nc(C)c(C(=O)N/N=C/c2cc(Br)ccc2O)s1`, 52.7%.
